Pf apPOL inh: Pf-apPOL DNA polymerase inhibition; AID 1794808; 0.25% of 210,000 active; inhibition, % at 10 µM; Recombinant Pf-apPOL, molecular beacon fluorescence, 1.5 h
mHTT CaM bind: disrupts binding of mutant huntingtin to calmodulin; P42858; AlphaScreen His-mHTT/GST-CaM binding, luminescence; inhibition, % at 15 µM; 3.6% of 190,000 active;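 also: 0% = both proteins with DMSO and 100% = one protein alone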
An asterisk follows results filed as active; . = not tested or not shown. In the library only some 3.6% were active in any assay of this set; here they are far more common. Rule as the data show it: active = inhibition above about 50%; inactive = the rest.

SMILES	Pf apPOL inh	mHTT CaM bind
c1ccc(-c2cccc(-c3ccccn3)n2)nc1	.	100*
CCN(CC)c1ccc(C(Nc2ccccn2)c2ccc3cccnc3c2O)cc1 (configuration not stated)	-1	100*
CC(C)Oc1ccc(C(Nc2ccccn2)c2ccc3cccnc3c2O)cc1 (configuration not stated)	-280	98*
CCc1ccc(CNC(=O)c2cn(C)c(=O)c3c2c2ccccc2n3C)cc1	-12	-2
CN1CCN(c2cc(N3CCN(S(C)(=O)=O)CC3)ccc2[N+](=O)[O-])CC1	-4	2
CCc1ccc(CN2CCC(C(=O)N3CCN(c4cccc(C)c4C)CC3)CC2)cc1	2	21
COc1ccc(CN2CCc3cc(OC)c(OC)cc3C2)cc1OC	7	-2
O=[N+]([O-])c1cccc(/C=C/c2ccccn2)c1	67*	-2
O=C(CSc1ncccn1)N1c2ccccc2Sc2ccc(Cl)cc21	4	-2
Oc1c(CN2CCCCC2)cc(Cl)c2cccnc12	-7	100*
Cc1cccn2c(=O)c3cc(C(=O)NCc4ccccc4)c(=N)n(CCc4ccccc4)c3nc12	9	0
COc1ccc(N2CC(c3nnc(NC(=O)COc4ccc(F)cc4)o3)CC2=O)cc1 (configuration not stated)	2	19
O=C(Nc1ccc2c(c1)OCCO2)C1CCN(c2nccnc2Oc2ccccc2)CC1	-2	3
Cc1cc(S(=O)(=O)N2CCC3(C2)C(=O)Nc2ccccc23)ccc1F (configuration not stated)	8	96*
CC(C)(C)[C@@H]1CCC(=O)N(CC[C@H](Sc2ccccc2)c2ccccc2)CC1	-1	-6
O=C(Cc1ccccc1)NC(c1ccccc1Cl)c1ccc2cccnc2c1O (configuration not stated)	2	100*
COc1cc(OC)c2c(-c3ccccc3)cc(=O)oc2c1C(CCN1CCCCC1)c1ccc(N(C)C)cc1 (configuration not stated)	-9	100*
COc1cccc(NC(=O)N2CCCC3(C2)Nc2ccccc2NC3=NC(C)(C)C)c1 (configuration not stated)	2	12
O=C(c1ccc(CN2CCc3ccccc3C2)cc1)N1CCN(c2ccccc2F)CC1	-6	11
COc1ccc(C(C)NC(=O)C2=C3CCCN3c3ccc(F)cc3S2(=O)=O)cc1 (configuration not stated)	-9	7
CSc1cccc(NC(=O)N2CCc3c(c(-c4nc(C)no4)nn3C)C2)c1	-3	45
Cc1cc(C)cc(N2CCC(NC(=O)Nc3cccc(C)c3C)C2=O)c1 (configuration not stated)	-3	-7
O=C(O)c1ccc2c(c1)C1C=CCC1C(c1ccccc1[N+](=O)[O-])N2 (configuration not stated)	-19	53*
COc1ccc(C(=O)N2CCC(n3nc(-c4ccsc4)ccc3=O)CC2)cc1	-6	98*
N#Cc1cccc(CN2CCCC(c3nc(-c4ccncc4)n[nH]3)C2)c1 (configuration not stated)	-7	18
SMILES	Pf apPOL inh	mHTT CaM bind
CC1(C)S[C@@H]2[C@H](NC(=O)COc3ccccc3)C(=O)N2[C@H]1C(=O)OCc1cccc2cccnc12	-2	51*
Cn1c(=O)c(C(=O)NCc2ccc(Cl)cc2)nc2cccnc21	-1	5
O=C(/C=C/c1ccc(-c2ccccc2)o1)c1cccs1	1	28
O=c1[nH]c(-c2ccccc2)nc2c1oc1ccccc12	-2	-3
CC(C)c1c(C2CCN(C(=O)Cc3cccs3)CC2)noc1N	-5	-4
Cc1ccsc1CCNS(=O)(=O)c1ccc2[nH]c3c(c2c1)CCCCC3	-2	96*
CN(c1cc2c(c3c1ccn3C)C1CCC2C1)C1CCCCC1 (configuration not stated)	-3	70*
COc1ccc(/C(C)=C/C(=O)C(C)(C)C)cc1	-1	-23
Cc1cccc(Nc2c([N+](=O)[O-])cc([N+](=O)[O-])c3cccnc23)c1	-4	33
CCC(=O)N1CCc2cc(Br)cc(S(=O)(=O)N(C)Cc3ccccc3)c21	1	3
Oc1cccc(CNc2ccc(F)c(Cl)c2)c1	-5	19
C#CCOc1c(Cl)cc(/C=C2\C(=O)ON=C2C)cc1OCC	-1	22
COc1ccc(NC(=O)CN2CCC(C(=O)NCc3cccnc3)CC2)c(OC)c1	-3	1
N#CC1=CN(c2cccc(Br)c2)c2ccc(F)cc2S1(=O)=O	0	6
CCc1nc(C)c2c(n1)N(Cc1ccncc1)C(=O)CC2	8	6
COCCNC(=O)Cn1c(=O)n(Cc2ccc3c(c2)OCO3)c(=O)c2ccccc21	9	3
CSc1cccc(NC(=O)C(=O)NCCC2=CCCCC2)c1	-6	-14
O=C1CC(Nc2ccc(CCO)cc2)C(=O)N1c1ccc(F)cc1 (configuration not stated)	1	-4
N#CC1=C(N)Oc2n[nH]c(-c3cccs3)c2C1c1cccs1 (configuration not stated)	2	7
CC1([N+](=O)[O-])COC2(OC1)C(=O)N(CN1CCOCC1)c1ccccc12 (configuration not stated)	-2	-1
CCOc1ccc(N(C(C)C(=O)Nc2ccc(C)c(Cl)c2)S(C)(=O)=O)cc1 (configuration not stated)	-4	16
CCc1ccc2c(c1)C1(NN=C(c3ccc(C)cc3)S1)C(=O)N2 (configuration not stated)	2	100*
COc1ccccc1NC(=O)N1CCc2c(c(COCc3cccc(F)c3)nn2C)C1	-3	20
CC(=O)Nc1ccc(NC(NC(=O)c2cccs2)C(=O)c2ccccc2)cc1 (configuration not stated)	-5	9
O=C1c2cccnc2C(=O)N1c1ccc(Cc2ccc(N3C(=O)c4cccnc4C3=O)cc2)cc1	8	80*
SMILES	Pf apPOL inh	mHTT CaM bind
O=C(O)c1cnn2cccnc12	-1	9
CCc1ccc(N(CC(=O)N2CCN(c3ccccc3)CC2)S(=O)(=O)c2ccccc2)cc1	3	54*
Cc1cc(C(=O)N2CCCC2c2nc(-c3ccccc3)n[nH]2)nn1C (configuration not stated)	-4	1
O=C(c1ccccc1)N1CCC(CCNS(=O)(=O)c2ccc3c(c2)CCCC3)CC1	4	60*
O=C(COc1ccccc1[N+](=O)[O-])Nc1nccs1	-4	4
Cc1cc(C)cc(N2CC(C(=O)N(C)Cc3ccccc3)CC2=O)c1 (configuration not stated)	-3	4
O=C1C(N2CCOCC2)=CC(=NS(=O)(=O)c2ccc(Cl)cc2)c2ccccc21	-2	64*
O=C1OC2CC1N(C(=O)c1nc3ccccc3s1)C2 (configuration not stated)	-5	-5
O=C(NC(Nc1ccc(Br)cc1)C(Cl)(Cl)Cl)c1ccc(F)cc1 (configuration not stated)	-3	87*
O=C1CSC(=NCNc2ccccc2[N+](=O)[O-])N1CNc1ccccc1[N+](=O)[O-]	-6	-3
COc1cc(OC)cc(C2=NC3(CCCC3)N(C(=O)c3ccc(OC)c(OC)c3)C2=S)c1	-4	85*
CC(C)(C)n1nc2c(c1NC(=O)/C=C/c1ccccc1)CSC2	3	98*
C[C@H]1[C@@H](c2ccccc2)Oc2c(Cl)cccc2S(=O)(=O)N1Cc1cccc(F)c1	-6	18

Screening data deposited in PubChem by University of Kansas High Throughput Screening Laboratory.
